Values joined by “and” are separate entries in the source; they are usually repeats but may differ in a detail not shown here. Equal entries are not always repeated. Among all 5,500 compounds or so, about 2,000 (36%) were called active. Inconclusive results (about 18%) are left out. Rule as the data show it: active = normalized growth mostly below about 0.91 (no sharp cut-off); inconclusive = no clear call, values can overlap the other calls; inactive = mostly above about 0.92. The list shows a part of the results.
Experiment: chemical genetic growth profiling, strain panel (AID 1159580);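 also: tested at 20 µM; growth read once vehicle control cultures reached saturation at 30 °C; 1 = growth at the plate median or of vehicle wells; lower values mean less growth of the strain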
Details: growth OD

Measured: normalized growth

NNCc1cccc(O)c1
inactive: S. cerevisiae deletion strains, locus YAL013W, strain DEP1, hits give low values 0.994 | S. cerevisiae deletion strains, locus YAL040C, strain CLN3, hits give low values 1.08 | S. cerevisiae deletion strains, locus YBR021W, strain FUR4, hits give low values 1.07 | S. cerevisiae deletion strains, locus YBR229C, strain ROT2, hits give low values 1 | S. cerevisiae deletion strains, locus YCL029C, strain bik1, hits give low values 0.988 | S. cerevisiae deletion strains, locus YCL061C, strain MRC1 (second series), hits give low values 0.984 | S. cerevisiae deletion strains, locus YDL035C, strain GPR1, hits give low values 0.969 | S. cerevisiae deletion strains, locus YDL074C, strain BRE1, hits give low values 0.98 | S. cerevisiae deletion strains, locus YDL101C, strain DUN1, hits give low values 0.994 | S. cerevisiae deletion strains, locus YDL134C, strain PPH21, hits give low values 0.994 | S. cerevisiae deletion strains, locus YDL192W, strain arf1, hits give low values 1 | S. cerevisiae deletion strains, locus YDR101C, strain arx1, hits give low values 0.989 | S. cerevisiae deletion strains, locus YDR150W, strain NUM1, hits give low values 0.987 and 0.976 | S. cerevisiae deletion strains, locus YDR162C, strain NBP2, hits give low values 0.987 | S. cerevisiae deletion strains, locus YDR318W, strain mcm21, hits give low values 1 | S. cerevisiae deletion strains, locus YDR363W, strain ESC2, hits give low values 1.01 | S. cerevisiae deletion strains, locus YDR388W, hits give low values 1.01 | S. cerevisiae deletion strains, locus YDR502C, strain sam2, hits give low values 0.996 | S. cerevisiae deletion strains, locus YEL061C, strain CIN8, hits give low values 1 | S. cerevisiae deletion strains, locus YER002W, strain NOP16, hits give low values 0.995 | S. cerevisiae deletion strains, locus YER110C, hits give low values 0.968 | S. cerevisiae deletion strains, locus YER155C, strain BEM2, hits give low values 1 | S. cerevisiae deletion strains, locus YER167W, strain BCK2, hits give low values 0.99 | S. cerevisiae deletion strains, locus YGL078C, strain dbp3, hits give low values 0.99 | S. cerevisiae deletion strains, locus YGL086W, strain mad1, hits give low values 0.984 | S. cerevisiae deletion strains, locus YGL248W, strain PDE1, hits give low values 0.996 | S. cerevisiae deletion strains, locus YGR078C, strain PAC10, hits give low values 1 | S. cerevisiae deletion strains, locus YGR135W, strain pre9, hits give low values 1.02 | S. cerevisiae deletion strains, locus YGR229C, strain SMI1, hits give low values 1.01 | S. cerevisiae deletion strains, locus YGR252W, strain gcn5, hits give low values 0.992 | S. cerevisiae deletion strains, locus YHR030C, strain SLT2, hits give low values 0.994 | S. cerevisiae deletion strains, locus YHR079C, strain IRE1 (second series), hits give low values 0.987 | S. cerevisiae deletion strains, locus YHR094C, strain hxt1, hits give low values 0.99 | S. cerevisiae deletion strains, locus YHR129C, strain ARP1, hits give low values 0.993 | S. cerevisiae deletion strains, locus YHR200W, strain rpn10, hits give low values 0.986 | S. cerevisiae deletion strains, locus YIL066C, strain RNR3, hits give low values 0.99 | S. cerevisiae deletion strains, locus YIL073C, strain SPO22, hits give low values 0.92 | S. cerevisiae deletion strains, locus YIL125W, strain kgd1, hits give low values 0.971 | S. cerevisiae deletion strains, locus YIR030C, strain dcg1, hits give low values 0.989 | S. cerevisiae deletion strains, locus YJL095W, strain BCK1, hits give low values 1.01 | S. cerevisiae deletion strains, locus YJL134W, strain LCB3, hits give low values 0.987 | S. cerevisiae deletion strains, locus YJL168C, strain set2, hits give low values 0.981 | S. cerevisiae deletion strains, locus YJL187C, strain SWE1 (second series), hits give low values 0.991 | S. cerevisiae deletion strains, locus YJR043C, strain POL32, hits give low values 0.974 | S. cerevisiae deletion strains, locus YJR075W, strain HOC1, hits give low values 0.99 | S. cerevisiae deletion strains, locus YKL009W, strain mrt4, hits give low values 0.966 | S. cerevisiae deletion strains, locus YKL068W, hits give low values 0.98 | S. cerevisiae deletion strains, locus YKL085W, strain MDH1 (second series), hits give low values 0.991 | S. cerevisiae deletion strains, locus YKL085W, strain MDH1, hits give low values 0.991 | S. cerevisiae deletion strains, locus YKL190W, strain CNB1, hits give low values 1 | S. cerevisiae deletion strains, locus YKR001C, strain vps1, hits give low values 1 | S. cerevisiae deletion strains, locus YLR039C, strain RIC1, hits give low values 0.928 | S. cerevisiae deletion strains, locus YLR058C, strain SHM2, hits give low values 0.994 | S. cerevisiae deletion strains, locus YLR102C, strain apc9, hits give low values 0.982 | S. cerevisiae deletion strains, locus YLR262C, strain YPT6, hits give low values 0.892 | S. cerevisiae deletion strains, locus YLR268W, strain sec22, hits give low values 1.01 | S. cerevisiae deletion strains, locus YLR330W, strain CHS5, hits give low values 0.987 | S. cerevisiae deletion strains, locus YLR342W, strain FKS1 (second series), hits give low values 0.965 | S. cerevisiae deletion strains, locus YLR371W, strain rom2, hits give low values 0.967 | S. cerevisiae deletion strains, locus YLR418C, strain cdc73, hits give low values 1.03 | S. cerevisiae deletion strains, locus YML016C, strain PPZ1, hits give low values 0.993 | S. cerevisiae deletion strains, locus YML032C, strain rad52, hits give low values 0.974 | S. cerevisiae deletion strains, locus YML124C, strain tub3, hits give low values 0.999 | S. cerevisiae deletion strains, locus YMR078C, strain ctf18, hits give low values 1 | S. cerevisiae deletion strains, locus YMR223W, strain ubp8, hits give low values 0.988 | S. cerevisiae deletion strains, locus YMR263W, strain SAP30, hits give low values 1 | S. cerevisiae deletion strains, locus YMR307W, strain GAS1, hits give low values 1.01 | S. cerevisiae deletion strains, locus YNL067W, strain RPL9B, hits give low values 0.994 | S. cerevisiae deletion strains, locus YNL128W, strain TEP1, hits give low values 1.01 and 0.986 | S. cerevisiae deletion strains, locus YNL153C, strain GIM3, hits give low values 1.02 and 1.01 | S. cerevisiae deletion strains, locus YNL175C, strain NOP13, hits give low values 0.994 | S. cerevisiae deletion strains, locus YNL197C, strain WHI3, hits give low values 1.01 | S. cerevisiae deletion strains, locus YNL224C, strain SQS1, hits give low values 0.987 | S. cerevisiae deletion strains, locus YNL233W, strain BNI4, hits give low values 1.01 | S. cerevisiae deletion strains, locus YNL250W, strain rad50, hits give low values 0.969 | S. cerevisiae deletion strains, locus YNL271C, strain bni1, hits give low values 0.98 | S. cerevisiae deletion strains, locus YNL298W, strain CLA4, hits give low values 1 | S. cerevisiae deletion strains, locus YNL307C, strain MCK1, hits give low values 0.997 | S. cerevisiae deletion strains, locus YNL322C, strain KRE1, hits give low values 0.991 and 0.996 | S. cerevisiae deletion strains, locus YNR052C, strain pop2, hits give low values 0.981 | S. cerevisiae deletion strains, locus YOL006C, strain TOP1, hits give low values 0.996 | S. cerevisiae deletion strains, locus YOL012C, strain htz1 0.847 | S. cerevisiae deletion strains, locus YOL147C, strain pex11, hits give low values 1 | S. cerevisiae deletion strains, locus YOR061W, strain CKA2, hits give low values 0.993 | S. cerevisiae deletion strains, locus YOR069W, strain VPS5, hits give low values 1 | S. cerevisiae deletion strains, locus YOR083W, strain WHI5 (second series), hits give low values 0.953 | S. cerevisiae deletion strains, locus YOR136W, strain idh2, hits give low values 0.994 | S. cerevisiae deletion strains, locus YOR144C, strain elg1, hits give low values 0.994 | S. cerevisiae deletion strains, locus YOR184W, strain ser1, hits give low values 0.974 | S. cerevisiae deletion strains, locus YOR316C, strain cot1, hits give low values 0.994 | S. cerevisiae deletion strains, locus YPL055C, strain LGE1, hits give low values 1 | S. cerevisiae deletion strains, locus YPL241C, strain CIN2, hits give low values 0.967 | S. cerevisiae deletion strains, locus YPR119W, strain clb2, hits give low values 0.998 | S. cerevisiae deletion strains, locus YPR141C, strain kar3, hits give low values 0.998 | S. cerevisiae deletion strains, locus YPR163C, strain tif3, hits give low values 1 | S. cerevisiae deletion strains, locus YPR167C, strain met16, hits give low values 0.999 | S. cerevisiae deletion strains, strain wtn01, hits give low values 0.994 | S. cerevisiae strains, strain wild type, hits give low values 0.994

From PubChem BioAssay AID1159580 (chemical genetic matrix, 2015)
